An excerpt weighted towards active compounds, which were near 3.7% of everything screened.
HTT aggregate: inhibitors of mutant huntingtin aggregate formation in PC12 cells; 220,000 tested, 1.1% active; Potency, µM (doses to about 46.1 µM), for inactives: at the highest dose activity change, negative = inhibition, hits mostly inhibitors; PC12 HttQ103-GFP aggregates, Acumen cytometry, 40 h; AID 1688; also: % is scaled to controls: 0 for no effect and ±100 for the full control effect; nearly all actives have a fitted effect of over 60% in size
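Aggregates are detected as GFP objects 1–25 µm with signal 6 STDEV over background in lysates of induced PC12 cells. These carry Huntingtin exon 1 with 103 glutamines fused to GFP under an ecdysone promoter; compounds titrated.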
Tau FP inhib: inhibitors of human tau fibril formation; AID 1468; K18 P301L tau heparin fibrillization, Alexa594 FP, 6 h; 280,000 tested, 0.39% active; Potency, µM (titrated, usually from 57.7 µM), without a hit: at the top dose activity, negative = inhibition, usual class: inhibitors; also: % is scaled to controls: 0 for no effect and ±100 for the full control effect; nearly all actives have a fitted effect of over 55% in size
Target sequence (P10636 561-689 P618L limits assumed): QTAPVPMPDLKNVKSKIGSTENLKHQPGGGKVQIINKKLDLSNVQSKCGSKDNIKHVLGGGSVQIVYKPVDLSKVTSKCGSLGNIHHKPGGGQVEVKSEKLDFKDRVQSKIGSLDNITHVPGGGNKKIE
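Recombinant K18 P301L […], labeled with Alexa 594 at 0.24 uM over 15 uM unlabeled; heparin inducer 20 uM final; 37 C, 6 hr; FP endpoint.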
Tau fibril ThT: inhibitors of human tau fibril formation, thioflavin T binding. P10636. recombinant tau K18 P301L, heparin-induced fibrillization, ThT fluorescence. Potency, µM (top dose mostly 57.4 µM), for inactives: at the top dose activity, negative = inhibition, hits mostly inhibitors. 270,000 tested, 2.1% active; also: % is scaled to controls: 0 for no effect and ±100 for the full control effect; nearly all actives have a fitted effect of over 55% in size
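K18 P301L tau (15 uM + 0.24 uM Alexa 594-tagged), heparin 20 uM, NaOAc pH 7, 6 h 37 C; ThT 30 uM, 1 h RT, ex 450/em 510 nm.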
HTT cytoprotect: protects HTT-Q103 PC12 cells, measured by ATP. PC12 HTT-Q103 induced, cytoprotection, ATP luminescence, 40 h. Potency, µM (doses to about 56.4 µM), inactives show cytoprotection (ATP increase), most hits filed as activators. 230,000 tested, 0.14% active; also: % of control where 0% means no effect; nearly all actives have a fitted effect of over 45% in size
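ATP quantification (ATPlite) reports survival of PC12 cells in which tebufenozide, 100 nM final, switches on Htt exon 1 with 103 glutamines linked to GFP; compounds are titrated.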
Tau fluor counter: counter-screen for tau fibril formation inhibitors; tau K18 P301L Alexa594 fluorescence, heparin fibrillization; Potency, µM (series often up to 57.7 µM), for inactives: top-dose activity change, negative = decrease; 280,000 tested, 0.93% active; also: % is scaled to controls: 0 for no effect and ±100 for the full control effect; nearly all actives have a fitted effect of over 55% in size
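Human tau K18 P301L (15 uM unlabeled, 0.24 uM Alexa 594-labeled) in 100 mM sodium acetate pH 7 with 20 uM heparin, 6 hr at 37 C. ThT 30 uM added, 1 hr ambient; Alexa 594 FP and total fluorescence read at 555/632 nm.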
Starred values were filed as active, the others as inactive; [ ] = another dose, or the depositor's remark. Calls follow the shape of the dose curve; as a rule, active = well fitted curve in the direction sought with a large enough effect; inconclusive = small, poorly fitted or top-dose-only effect, or another doubt; inactive = no such curve, though single readings can be large; an effect the other way counts as inactive or inconclusive. Potency is read from the fitted curve at half-maximal effect.

Screening Cc1[nH]c2ccccc2c1/C=N/NC(=O)CCC(=O)NCc1ccccc1 returned HTT aggregate -7.2%[9.22 µM], Tau FP inhib 9.0%, Tau fibril ThT inconclusive, HTT cytoprotect -21.6%[10 µM] and Tau fluor counter inconclusive.
N[C@@H](CSC1(c2ccc(Cl)cc2)c2ccccc2-c2ccccc21)C(=O)O was read as HTT cytoprotect 7.6%[10 µM].
`CCCCSc1nnc2c(n1)OC(C(=O)c1ccccc1)Nc1ccccc1-2` (stereo unspecified) gave HTT aggregate 3.7%, Tau FP inhib inconclusive, Tau fibril ThT 31.6µM*, HTT cytoprotect -33.6% and Tau fluor counter inconclusive.
Screening CCS(=O)(=O)c1ncc(Cl)c(C(=O)N(Cc2ccccc2)Cc2ccco2)n1 returned Tau FP inhib -8.6%, Tau fibril ThT inconclusive and Tau fluor counter -3.8%.
Screening Cc1ccc2c(c1)c1c(n2C)-c2[nH]ncc2CC1 returned HTT aggregate -16.2%, Tau FP inhib 5.2%, Tau fibril ThT inconclusive, HTT cytoprotect -7.8%[10 µM] and Tau fluor counter 17.8µM*[quencher].
For CC(=O)Nc1nc(NC(C)=O)c2[nH]c(CO)nc2n1 the results were HTT cytoprotect -18.2%[10 µM].
Screening Cc1ccc(CNS(=O)(=O)c2ccc3[nH]c4c(c3c2)CCCCC4)cc1 returned Tau FP inhib inconclusive, Tau fibril ThT 3.0% and Tau fluor counter inconclusive.
`COc1cc(C)c(C)cc1S(=O)(=O)Nc1cccc(-c2ccc(N3CCOCC3)nn2)c1` gave Tau FP inhib 3.1%, Tau fibril ThT 7.6% and Tau fluor counter -5.9%.
`CCN(CC)Cc1c(O)ccc2c([N+](=O)[O-])c(C)n(-c3ccc(OC)cc3)c12` gave HTT aggregate 5.01µM*, Tau FP inhib -0.9%, Tau fibril ThT inconclusive, HTT cytoprotect -11.7%[10 µM] and Tau fluor counter -24.9%.
C/C(=N\Nc1ccc(Cl)c(Cl)c1)c1ccc(-n2ccnc2)cc1 was read as HTT aggregate -2.1%, Tau FP inhib 2.2%, Tau fibril ThT inconclusive and Tau fluor counter 14.1µM*[quencher].
O=C(Cn1nc2ccccc2n1)N/N=C/c1cc(Cl)cc([N+](=O)[O-])c1O was read as HTT aggregate inconclusive, Tau FP inhib 7.9%, Tau fibril ThT 12.6µM*, HTT cytoprotect 22.4%[10 µM] and Tau fluor counter inconclusive.
For O=C(Nc1ccc(Cl)c(Cl)c1)Nc1nccs1 the results were HTT aggregate -40.8%[9.22 µM], Tau FP inhib 14.1µM*, Tau fibril ThT inconclusive, HTT cytoprotect -48.5%[10 µM] and Tau fluor counter inconclusive.
`CCOC(=O)c1cnc2cc(C(F)(F)F)ccc2c1Nc1ccc(F)cc1F` gave Tau FP inhib -1.2%, Tau fibril ThT 3.8% and Tau fluor counter -4.4%.
For C[C@@H]1O[C@@H](n2cc(F)c(=O)[nH]c2=O)[C@H](O)[C@@H]1O the results were HTT cytoprotect -37.1%[1.9 µM].
`CN(Cc1c(F)cccc1Cl)c1ccc(S(=O)(=O)N2CCOCC2)cn1` gave HTT aggregate 3.55µM*, Tau FP inhib 10.9%, Tau fibril ThT -4.9%, HTT cytoprotect -42.0% and Tau fluor counter -11.7%.
Screening Cc1ccc(C(=N)c2ccccc2Cc2cccc3ccccc23)c2ccccc12 returned HTT cytoprotect -2.7%[10 µM].
Screening O=C(Nc1cccc(Cl)c1)Nc1nccs1 returned HTT aggregate -26.2%, Tau FP inhib inconclusive, Tau fibril ThT -0.5%, HTT cytoprotect -33.4% and Tau fluor counter inconclusive.
`Cc1cc(C(=O)O)ccc1-c1ccc(/C=C2\NC(=O)N(Cc3ccccc3Cl)C2=O)o1` gave HTT aggregate 19.8%, Tau FP inhib 4.0%, Tau fibril ThT 10.1% and Tau fluor counter 6.9%.

Assay outcomes as filed in PubChem BioAssay.
